In PubChem BioAssay (EPA / NIEHS):
Activity calls are given as the source filed them. How the source made its calls: active means hit-call score of the fitted dose curve at least 0.9, where 1 is the maximum; inactive means score below 0.9.

Test: ATG_TAL_CIS: Attagene CIS-FACTORIAL HepG2 Assay for human TAL Basal Promoter (AID 2282966);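 further: background control endpoint measuring basal TAL promoter reporter mRNA not a specific factor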
Conditions: HepG2 Attagene cis-factorial TAL promoter reporter; actives raise or lower the signal
Summary of the method: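 Basal-promoter background-control endpoint from a multiplexed HepG2 reporter panel. Cells were exposed 24 h, then reporter mRNA was read by RT-PCR/CE fluorescence and fitted in both directions relative to DMSO.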

outcome, inactive:
CC1=CC(=O)c2ccccc2C1=O
CC(C)(C)C1CCCCC1O (stereo not drawn)
CC(C)CCOCCC(C)C
CCCCCCCCCCCCCC[n+]1ccccc1
CCCCCCCC(OC)OC
O=CC(F)(F)C(F)(F)C(F)(F)C(F)F
CCCCCCCCCCCCCCC
O=C1OC(=O)C(F)(F)C1(F)F
COCN(COC)c1nc(N(COC)COC)nc(N(COC)COC)n1
CC(=O)Nc1ccc(S(N)(=O)=O)cc1
CCCCCCCCCCCC(=O)NCCCN(C)C
C=CC(C)(CCC=C(C)C)OC(C)=O (stereo not drawn)
O=C(OC(=O)C(F)(F)C(F)(F)F)C(F)(F)C(F)(F)F
C[N+](C)(CCCNS(=O)(=O)CCC(F)(F)C(F)(F)C(F)(F)C(F)(F)C(F)(F)C(F)(F)F)CC(=O)[O-]
CCOC(=O)CN[C@@H](C(=O)N1CC[C@H]1C(=O)NCc1ccc(/C(N)=N/O)cc1)C1CCCCC1
CC(O)COc1ccccc1 (stereo not drawn)
CCC(C)c1ccccc1O (stereo not drawn)
C/C=C/C(=O)C1=C(C)CCCC1(C)C
O=C(NCc1ncc(C(F)(F)F)cc1Cl)c1c(Cl)cccc1Cl
CCCCCC(C)OC(=O)COc1ccc(Cl)c2cccnc12 (stereo not drawn)
O=S(=O)(O)C(F)(F)C(F)(F)C(F)(F)C(F)(F)C(F)(F)C(F)(F)C(F)(F)C(F)(F)C(F)(F)C(F)(F)F
c1cc2cccc3c4cccc5cccc(c(c1)c23)c54
CCCCC(CC)C(=O)OCCOCCOCCOCCOC(=O)C(CC)CCCC (stereo not drawn)
